# Test results as given in the supplement of paper PMC9262897, “Low-cost anti-mycobacterial drug discovery using engineered E. coli” (Nature Communications, 2022).
# Where a name gives a salt, the structure may show the parent alone. ± gives the standard deviation of the averaged measurements.
# Assays:
# Assay in all cases: growth (OD600 after 10 h); higher = more growth (less inhibition)
# [1] = tested on: E. coli TESEC Alr+ wild-type control; conditions: compound 0.1 mM; raw OD600 reference: median of DMSO wells 0.241, cell-free background 0.041
# Protocol: (§1)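 TESEC Mtb Alr E. coli, or the Alr+ wild-type control, in 384-well plates with Prestwick library compounds at 0.1 mM and 1% DMSO, across arabinose induction levels of 1E3 to 1E7 nM. Growth is read as OD600 after 10 h at 37 °C in triplicate biological replicates.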
# E. coli TESEC Mtb Alr [2] = conditions: compound 0.1 mM
# Protocol: as §1
# E. coli TESEC Mtb Asd = conditions: compound 0.1 mM
# Protocol: (§2)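 TESEC E. coli strains in which the native enzyme is deleted and replaced by arabinose-inducible Mtb Asd, DapB, CysH or TrpD, each grown in its selective medium. Strains were screened against the Prestwick library at 0.1 mM and 1% DMSO in 384-well format at low and high arabinose induction. Growth is read as OD600 after 10 h in triplicate.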
# [3] = tested on: E. coli TESEC Alr+ wild-type control; conditions: compound 0.1 mM; raw OD600 reference: median of DMSO wells 0.49, cell-free background 0.052
# Protocol: (§3)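 TESEC Mtb Alr E. coli (ΔaraC ΔtolC ΔentC Δalr ΔdadX, arabinose-inducible Mtb Alr) or the Alr+ wild-type control strain, grown in defined M9-fructose medium without D-alanine in 96-well plates with Prestwick library compounds at 0.1 mM and 1% DMSO. Low Alr induction is 0.1 µM arabinose and high induction is 10 mM arabinose.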
# E. coli TESEC Mtb Alr [4] = conditions: compound 0.1 mM; remark: listed apart in the source
# Protocol: as §3
# E. coli TESEC Mtb DapB = conditions: compound 0.1 mM
# Protocol: as §2
# [5] = arabinose 1000 nM, raw OD600 reference: median of DMSO wells 0.294, cell-free background 0.041
# [6] = arabinose 10000 nM, raw OD600 reference: median of DMSO wells 0.264, cell-free background 0.041
# [7] = arabinose 100000 nM, raw OD600 reference: median of DMSO wells 0.201, cell-free background 0.041
# [8] = arabinose 1000000 nM, raw OD600 reference: median of DMSO wells 0.193, cell-free background 0.041
# [9] = arabinose 10000000 nM, raw OD600 reference: median of DMSO wells 0.146, cell-free background 0.041
# [10] = arabinose induction (level): High, raw OD600 reference: median of DMSO wells 0.331, cell-free background 0.041
# [11] = arabinose induction (level): Low, raw OD600 reference: median of DMSO wells 0.417, cell-free background 0.041
# [12] = arabinose 100 nM, raw OD600 reference: median of DMSO wells 0.413, cell-free background 0.052
# [13] = arabinose 10000000 nM, raw OD600 reference: median of DMSO wells […], cell-free background 0.052
# [14] = arabinose induction (level): High, raw OD600 reference: median of DMSO wells […], cell-free background 0.041
# [15] = arabinose induction (level): Low, raw OD600 reference: median of DMSO wells 0.227, cell-free background 0.041
Compound,growth [1],growth (E. coli TESEC Mtb Alr [2]; [5]),growth (E. coli TESEC Mtb Alr [2]; [6]),growth (E. coli TESEC Mtb Alr [2]; [7]),growth (E. coli TESEC Mtb Alr [2]; [8]),growth (E. coli TESEC Mtb Alr [2]; [9]),growth (E. coli TESEC Mtb Asd; [10]),growth (E. coli TESEC Mtb Asd; [11]),growth [3],growth (E. coli TESEC Mtb Alr [4]; [12]),growth (E. coli TESEC Mtb Alr [4]; [13]),growth (E. coli TESEC Mtb DapB; [14]),growth (E. coli TESEC Mtb DapB; [15])
COC(=O)Nc1nc2cc([S+]([O-])c3ccccc3)ccc2[nH]1 (stereo unspecified) [Oxfendazol],0.251 ± 0.016,0.304 ± 0.014,0.2674 ± 0.00072,0.195 ± 0.024,0.165 ± 0.0037,0.1348 ± 0.00046,0.276 ± 0.08,0.382 ± 0.044,0.634 ± 0.024,0.407 ± 0.011,0.312 ± 0.022,,
CCOc1nc2cccc(C(=O)O)c2n1Cc1ccc(-c2ccccc2-c2nnn[nH]2)cc1 [Candesartan],0.238 ± 0.0077,0.297 ± 0.0053,0.285 ± 0.0054,0.212 ± 0.023,0.222 ± 0.015,0.141 ± 0.0058,0.292 ± 0.03,0.265 ± 0.029,0.642 ± 0.092,0.415 ± 0.0062,0.355 ± 0.0055,,
CN(C)CCN(Cc1ccccc1)c1ccccn1 [Tripelennamine hydrochloride],0.203 ± 0.0015,0.281 ± 0.0071,0.254 ± 0.0058,0.181 ± 0.0046,0.184 ± 0.003,0.133 ± 0.004,0.232 ± 0.055,0.329 ± 0.1,0.537 ± 0.091,0.406 ± 0.0074,0.307 ± 0.0053,,
Cc1ccc(-c2cc(C(F)(F)F)nn2-c2ccc(S(N)(=O)=O)cc2)cc1 [Celecoxib],0.0401 ± 0.00046,0.041 ± 0.0023,0.0401 ± 0.00091,0.0415 ± 0.0019,0.0418 ± 0.0037,0.04133 ± 0.00035,0.04733 ± 0.00047,0.0479 ± 0.00085,0.425 ± 0.11,0.308 ± 0.021,0.0533 ± 0.0036,,
N[C@@H](Cc1ccc(O)c(O)c1)C(=O)O [Levodopa],0.229 ± 0.0045,0.275 ± 0.015,0.267 ± 0.015,0.199 ± 0.028,0.178 ± 0.0063,0.138 ± 0.0042,0.383 ± 0.026,0.455 ± 0.0078,0.489 ± 0.052,0.413 ± 0.013,0.354 ± 0.018,,
NNc1nncc2ccccc12 [Hydralazine hydrochloride],0.142 ± 0.0062,0.262 ± 0.022,0.256 ± 0.0092,0.174 ± 0.013,0.12 ± 0.0069,0.13 ± 0.0019,0.206 ± 0.017,0.25 ± 0.021,,0.404 ± 0.0077,0.304 ± 0.018,0.19 ± 0.0027,0.229 ± 0.033
Nc1nc(N)c2nc(-c3ccccc3)c(N)nc2n1 [Triamterene],0.135 ± 0.0027,0.146 ± 0.012,0.12 ± 0.0045,0.138 ± 0.0069,0.0711 ± 0.0011,0.119 ± 0.0058,0.235 ± 0.014,0.411 ± 0.015,0.422 ± 0.0047,0.416 ± 0.0074,0.122 ± 0.016,,
NC(CO)C(=O)NNCc1ccc(O)c(O)c1O (stereo unspecified) [Benserazide hydrochloride],0.0616 ± 0.0013,0.246 ± 0.0069,0.224 ± 0.0028,0.205 ± 0.033,0.0994 ± 0.0023,0.124 ± 0.0056,0.186 ± 0.018,0.186 ± 0.0073,0.465 ± 0.036,0.337 ± 0.069,0.148 ± 0.03,,
CC1Cc2ccccc2N1NC(=O)c1ccc(Cl)c(S(N)(=O)=O)c1 (stereo unspecified) [Indapamide],0.225 ± 0.0038,0.278 ± 0.01,0.27 ± 0.011,0.191 ± 0.015,0.159 ± 0.0057,0.15 ± 0.009,0.224 ± 0.01,0.442 ± 0.03,,0.425 ± 0.014,0.336 ± 0.018,0.208 ± 0.016,0.216 ± 0.021
CCN[C@H]1CN(CCCOC)S(=O)(=O)c2sc(S(N)(=O)=O)cc21 [Brinzolamide],0.248 ± 0.012,0.282 ± 0.017,0.261 ± 0.0091,0.219 ± 0.03,0.182 ± 0.0056,0.135 ± 0.0031,0.259 ± 0.085,0.385 ± 0.11,,0.405 ± 0.0097,0.3104 ± 0.0022,0.202 ± 0.013,0.215 ± 0.011
CO[C@H]1/C=C/O[C@@]2(C)Oc3c(C)c(O)c4c(O)c(c5c(nc6cc(C)ccn65)c4c3C2=O)NC(=O)/C(C)=C\C=C\[C@H](C)[C@H](O)[C@@H](C)[C@@H](O)[C@@H](C)[C@H](OC(C)=O)[C@@H]1C [Rifaximin],0.044 ± 0.0038,0.0438 ± 0.0029,0.0409 ± 0.0005,0.0411 ± 0.00017,0.0418 ± 0.0021,0.0439 ± 0.0024,0.0569 ± 0.001,0.054 ± 0.0016,0.0531 ± 0.00076,0.05527 ± 0.00047,0.0526 ± 0.00044,,
CCOC(=O)n1ccn(C)c1=S [Carbimazole],0.239 ± 0.0029,0.297 ± 0.0079,0.27 ± 0.012,0.192 ± 0.0037,0.212 ± 0.0081,0.145 ± 0.0022,0.346 ± 0.079,0.284 ± 0.037,0.607 ± 0.05,0.424 ± 0.011,0.407 ± 0.0073,,
COc1cc(NC(C)CCCN)c2ncccc2c1 (stereo unspecified) [Primaquine diphosphate],0.0466 ± 0.00081,0.0463 ± 0.00081,0.04143 ± 0.00031,0.0508 ± 0.0023,0.043 ± 0.00026,0.0577 ± 0.0019,0.0857 ± 0.0065,0.0611 ± 0.0046,0.267 ± 0.025,0.38 ± 0.018,0.08 ± 0.024,,
CCN(CC)CCNC(=O)c1cc(Cl)c(N)cc1OC [Metoclopramide monohydrochloride],0.2268 ± 0.0011,0.278 ± 0.016,0.252 ± 0.017,0.195 ± 0.015,0.179 ± 0.0077,0.144 ± 0.0028,0.252 ± 0.015,0.485 ± 0.011,0.633 ± 0.05,0.409 ± 0.0098,0.358 ± 0.0081,,
C[N+](C)(C)CCCCCC[N+](C)(C)C [Hexamethonium dibromide dihydrate],0.247 ± 0.0066,0.27 ± 0.018,0.245 ± 0.0047,0.191 ± 0.022,0.1745 ± 0.00064,0.138 ± 0.0063,0.344 ± 0.048,0.454 ± 0.015,0.536 ± 0.007,0.425 ± 0.0087,0.384 ± 0.015,,
Nc1ccc(C(=O)O)c(O)c1 [4-aminosalicylic acid],0.247 ± 0.0075,0.305 ± 0.011,0.277 ± 0.0057,0.201 ± 0.017,0.19 ± 0.004,0.153 ± 0.0068,0.222 ± 0.024,0.377 ± 0.086,0.545 ± 0.044,0.422 ± 0.0061,0.302 ± 0.014,,
O=C(CCCCCCC(=O)Nc1ccccc1)NO [Vorinostat],0.253 ± 0.0073,0.295 ± 0.0062,0.238 ± 0.0041,0.164 ± 0.012,0.153 ± 0.0023,0.124 ± 0.011,0.195 ± 0.028,0.335 ± 0.061,,0.415 ± 0.01,0.3 ± 0.021,0.174 ± 0.0062,0.204 ± 0.0056
